Laboratory results: PubChem BioAssay AID1159580 (chemical genetic matrix, 2015)
Several values for one entry are separate records, joined by “and”; a condition that tells them apart may be missing. Equal entries are not always repeated. The campaign covered roughly 5,500 compounds. About 2,000 (36%) were called active. Inconclusive results (about 18%) are left out. Cut-off read from the data, not from the text of the source: active = normalized growth mostly below about 0.91 (no sharp cut-off); inconclusive = no clear call, values can overlap the other calls; inactive = mostly above about 0.92. Some of the results follow.

Assay: chemical genetic growth profiling, strain panel (AID 1159580);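 note: tested at 20 µM; growth read once vehicle control cultures reached saturation at 30 °C; 1 = growth at the plate median or of vehicle wells; lower values mean less growth of the strain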
Conditions: S. cerevisiae deletion strains, growth OD

Measured: normalized growth

CCCCCCc1ccc(O)cc1O
active: locus YAL013W, strain DEP1, hits give low values 0.677 | locus YAL026C, strain drs2, hits give low values 0.747 | locus YBR009C, strain hhf1, hits give low values 0.788 | locus YBR023C, strain chs3, hits give low values 0.89 | locus YBR231C, strain swc5, hits give low values 0.865 | locus YCL011C, strain gbp2, hits give low values 0.896 | locus YCL016C, strain dcc1, hits give low values 0.912 | locus YCL029C, strain bik1, hits give low values 0.877 | locus YCL061C, strain MRC1, hits give low values 0.906 | locus YDL192W, strain arf1, hits give low values 0.798 | locus YDR101C, strain arx1, hits give low values 0.84 | locus YDR137W, strain rgp1, hits give low values 0.608 | locus YDR159W, strain sac3, hits give low values 0.525 | locus YDR318W, strain mcm21, hits give low values 0.794 | locus YDR388W, hits give low values 0.868 | locus YDR392W, strain spt3, hits give low values 0.283 | locus YDR502C, strain sam2, hits give low values 0.814 | locus YEL003W, strain gim4, hits give low values 0.911 | locus YER155C, strain BEM2 (second series), hits give low values 0.642 | locus YER155C, strain BEM2, hits give low values 0.875 | locus YGL078C, strain dbp3, hits give low values 0.885 | locus YGL086W, strain mad1, hits give low values 0.783 | locus YGL173C, strain kem1, hits give low values 0.883 | locus YGL248W, strain PDE1, hits give low values 0.868 | locus YGL253W, strain hxk2, hits give low values 0.893 | locus YGR135W, strain pre9, hits give low values 0.85 | locus YGR252W, strain gcn5, hits give low values 0.752 | locus YHR013C, strain ard1, hits give low values 0.822 | locus YHR030C, strain SLT2, hits give low values 0.804 | locus YHR079C, strain IRE1 (second series), hits give low values 0.832 | locus YHR142W, strain chs7, hits give low values 0.838 | locus YHR200W, strain rpn10, hits give low values 0.903 | locus YIL125W, strain kgd1, hits give low values 0.88 | locus YIR030C, strain dcg1, hits give low values 0.917 | locus YJL095W, strain BCK1 (second series), hits give low values 0.887 | locus YJL095W, strain BCK1, hits give low values 0.737 and 0.818 | locus YJL129C, strain trk1, hits give low values 0.85 | locus YJL164C, strain tpk1, hits give low values 0.841 | locus YJL166W, strain qcr8, hits give low values 0.85
inactive: locus YAL021C, strain ccr4, hits give low values 0.955 | locus YAL030W, strain snc1, hits give low values 0.961 | locus YBL061C, strain skt5, hits give low values 0.927 | locus YBR021W, strain FUR4, hits give low values 0.977 | locus YBR171W, strain sec66, hits give low values 0.973 | locus YBR229C, strain ROT2, hits give low values 0.967 | locus YBR279W, strain paf1, hits give low values 0.968 | locus YCL069W, strain vba3, hits give low values 0.972 | locus YCR088W, strain abp1, hits give low values 0.939 | locus YDL005C, strain med2, hits give low values 0.988 | locus YDL035C, strain GPR1, hits give low values 0.872 | locus YDL040C, strain nat1, hits give low values 0.973 | locus YDL074C, strain BRE1, hits give low values 0.786 | locus YDL101C, strain DUN1, hits give low values 0.95 | locus YDL185W, strain tfp1, hits give low values 0.956 | locus YDR001C, strain nth1, hits give low values 0.975 | locus YDR069C, strain doa4, hits give low values 0.939 | locus YDR150W, strain NUM1, hits give low values 0.942 | locus YDR162C, strain NBP2, hits give low values 0.884 | locus YDR195W, strain ref2 1.12 | locus YDR297W, strain sur2, hits give low values 0.948 | locus YDR334W, strain swr1, hits give low values 0.988 | locus YDR335W, strain msn5, hits give low values 0.96 | locus YEL037C, strain rad23, hits give low values 0.976 | locus YEL061C, strain CIN8 (second series), hits give low values 0.983 | locus YEL061C, strain CIN8, hits give low values 0.943 | locus YER015W, strain faa2, hits give low values 0.978 | locus YER016W, strain bim1, hits give low values 1.05 | locus YER110C, hits give low values 0.987 | locus YER111C, strain swi4, hits give low values 0.976 | locus YER167W, strain BCK2, hits give low values 0.923 | locus YFR010W, strain ubp6, hits give low values 0.971 | locus YGL167C, strain pmr1, hits give low values 0.981 | locus YGL227W, strain vid30, hits give low values 0.977 | locus YGL240W, strain doc1, hits give low values 0.899 | locus YGR078C, strain PAC10, hits give low values 0.882 | locus YHR027C, strain rpn1, hits give low values 0.966 | locus YHR079C, strain IRE1, hits give low values 0.862 | locus YHR094C, strain hxt1, hits give low values 0.964 | locus YHR129C, strain ARP1, hits give low values 0.949 | locus YIL066C, strain RNR3, hits give low values 0.967 | locus YIL073C, strain SPO22, hits give low values 0.811 | locus YJL092W, strain hpr5, hits give low values 0.943 | locus YJL115W, strain asf1, hits give low values 0.993 | locus YJL134W, strain LCB3, hits give low values 0.96 | locus YJL154C, strain vps35, hits give low values 0.993 | locus YJL168C, strain set2, hits give low values 0.947 | locus YJL187C, strain SWE1 (second series), hits give low values 0.931
